Measurements as given in the supplement of paper PMC7366291.
Structures can show the parent of a compound that is named as a salt. ± gives the standard deviation of the averaged measurements.

Tested on: Danio rerio Tg(wt1b:EGFP) embryo, pronephros
Assay: fraction of imaged embryos annotated as normal kidney; higher = less nephrotoxic; extreme values may be limits of the assay
Settings: 25 µM; exposure: 24-48 hpf
Outline: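 The read-out is the proportion of embryos in each treatment manually annotated as normal-kidney. Exposure ran from 24 to 48 hpf at 28.5°C in 12-well plates, using dechorionated Tg(wt1b:EGFP) zebrafish embryos in 5 mM HEPES-buffered E3 with 0.003% PTU, 0.5% DMSO and 25 μM compound. For imaging, larvae were anaesthetised with tricaine, positioned dorsally in agarose-filled 96-well plates and captured by widefield fluorescence (470 nm, 10 z-slices), with scoring done on maximum projections.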

| SMILES | fraction of imaged embryos annotated as normal kidney |
| --- | --- |
| CCCc1nc2c(C)cc(-c3nc4ccccc4n3C)cc2n1Cc1ccc(-c2ccccc2C(=O)O)cc1 [Telmisartan] | 0.75 |
| O=C1NCCN1CCN1CCC(c2cn(-c3ccc(F)cc3)c3ccc(Cl)cc23)CC1 [Sertindole] | 0.833 |
| CN(C)CCOC(c1ccccc1)c1ccccc1.Cn1c(=O)c2[nH]c(Cl)nc2n(C)c1=O [Dimenhydrinate] | 0.917 |
| O=c1n(CCCN2CCN(c3cccc(Cl)c3)CC2)nc2ccccn12 [Trazodone hydrochloride] | 1 |
| OCCOCCN1CCN(C(c2ccccc2)c2ccc(Cl)cc2)CC1 (stereo unspecified) [Hydroxyzine dihydrochloride] | 1 |
| COc1ccccc1N1CCN(CCCNc2cc(=O)n(C)c(=O)n2C)CC1 [Urapidil hydrochloride] | 0.917 |

Tested on: Danio rerio Tg(wt1b:EGFP) embryo, pronephros
Assay: pronephric angle neck segment to proximal convoluted tubule (mean of left and right), fold change vs DMSO control; higher = larger pronephric angle
Settings: 25 µM; exposure: 24-48 hpf
Outline: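 Dechorionated Tg(wt1b:EGFP) zebrafish embryos were kept from 24 to 48 hpf at 28.5°C in HEPES-buffered E3 containing 0.003% PTU, 0.5% DMSO and 25 μM compound. The pronephroi were then imaged from the dorsal side in agarose-filled 96-well plates at 470 nm with 10 z-slices, and 16 reference points were placed by hand on maximum projections in Fiji so that a macro could calculate distances and angles. Values lying more than 2 SD from the mean of a feature were discarded. Every feature is given as a fold change against the mean of DMSO-treated embryos from the same day.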

| SMILES | pronephric angle neck segment |
| --- | --- |
| CS(=O)(=O)c1ccc(C2=C(c3ccccc3)C(=O)OC2)cc1 [Rofecoxib] | 0.969 ± 0.024 |
| C[C@]12C=CC(=O)C=C1CC[C@@H]1[C@@H]2C(=O)C[C@@]2(C)[C@H]1CC[C@]2(O)C(=O)CO [Prednisone] | 1.08 ± 0.065 |
| CCOC(=O)c1ccc(OC(=O)CCCCCNC(=N)N)cc1 [Gabexate mesilate] | 0.961 ± 0.013 |
| Cc1cccc(Nc2ccccc2C(=O)O)c1C [Mefenamic acid] | 1.63 ± 0.059 |
| N#Cc1ccc(C(c2ccc(C#N)cc2)n2cncn2)cc1 [Letrozole] | 0.938 ± 0.014 |
| Cc1cccc(C)c1NC(=O)CN1CCN(CCCC(c2ccc(F)cc2)c2ccc(F)cc2)CC1 [Lidoflazine] | 0.988 ± 0.13 |
| CC(=O)OC[C@H]1O[C@@H]([S-])[C@H](OC(C)=O)[C@@H](OC(C)=O)[C@@H]1OC(C)=O.CCP(CC)CC.[Au+] [Auranofin] | 1.19 ± 0.024 |
| O=C(O)c1cccnc1 [Niacin] | 0.992 ± 0.032 |
| CCCOc1ccccc1-c1nc2[nH]nnc2c(=O)[nH]1 [Zaprinast] | 1.08 ± 0.12 |
| O=S(=O)(O)c1cc(O)ccc1O [Ethamsylate] | 0.9847 ± 0.0033 |
| CCCN(CCC)S(=O)(=O)c1ccc(C(=O)O)cc1 [Probenecid] | 0.915 ± 0.028 |
| C#C[C@]1(O)CC[C@H]2[C@@H]3CCc4cc(OC)ccc4[C@H]3CC[C@@]21C [Ethynylestradiol 3-methyl ether] | 1.03 ± 0.013 |
| CCN(CC)CCNC(=O)c1cc(Br)c(N)cc1OC [Bromopride] | 1.02 ± 0.036 |
| c1ccc(C2CN3CCSC3=N2)cc1 (stereo unspecified) [Tetramisole hydrochloride] | 0.94 ± 0.035 |
| C[C@H](CCC(=O)O)[C@H]1CC[C@H]2[C@@H]3C(=O)C[C@@H]4CC(=O)CC[C@]4(C)[C@H]3CC(=O)[C@]12C [Dehydrocholic acid] | 0.984 ± 0.029 |
| O=C1CC2(CCCC2)CC(=O)N1CCCCN1CCN(c2ncccn2)CC1 [Buspirone hydrochloride] | 1.01 ± 0.034 |
| CC(C)Nc1cccnc1N1CCN(C(=O)c2cc3cc(NS(C)(=O)=O)ccc3[nH]2)CC1 [Delavirdine] | 0.921 ± 0.045 |
| CC(C)(C(=O)c1cccnc1)c1cccnc1 [Metyrapone] | 1.03 ± 0.076 |
| O=C1CCC(N2C(=O)c3ccccc3C2=O)C(=O)N1 (stereo unspecified) [Thalidomide] | 0.748 ± 0.037 |
| C=C1c2c(Cl)ccc(O)c2C(=O)C2=C(O)[C@]3(O)C(=O)C(C(N)=O)=C(O)[C@@H](N(C)C)[C@@H]3[C@@H](O)[C@H]12.O=C(O)c1cc(S(=O)(=O)O)ccc1O [Meclocycline sulfosalicylate] | 0.9562 ± 0.0078 |

| SMILES | pronephric angle neck segment |
| --- | --- |
| NCCC[C@H](N)CC(=O)N[C@H]1CNC(=O)[C@H]([C@H]2C[C@H](O)NC(N)=N2)NC(=O)/C(=C/NC(N)=O)NC(=O)[C@H](CO)NC(=O)[C@H](CO)NC1=O [Viomycin sulfate] | 1.07 ± 0.088 |
| O=C(O)CCC(=O)c1ccc(-c2ccccc2)cc1 [Fenbufen] | 1.32 ± 0.18 |
| C=CCOc1ccccc1OCC(O)CNC(C)C (stereo unspecified) [Oxprenolol hydrochloride] | 1.0054 ± 0.00047 |
| O=C(O)c1cn(-c2ccc(F)cc2)c2cc(N3CCNCC3)c(F)cc2c1=O [Sarafloxacin] | 1.02 ± 0.013 |
| COc1ccc(CC2c3cc(OC)c(OC)cc3CC[N+]2(C)CCC(=O)OCCCCCOC(=O)CC[N+]2(C)CCc3cc(OC)c(OC)cc3C2Cc2ccc(OC)c(OC)c2)cc1OC (stereo unspecified) [Atracurium besylate] | 0.954 ± 0.016 |
| CCOCCn1c(N2CCCN(C)CC2)nc2ccccc21 [Emedastine] | 0.9917 ± 0.0031 |
| Cn1cnc2c1c(=O)[nH]c(=O)n2C [Theobromine] | 1.0118 ± 0.00063 |
| COc1ccc([C@@H]2CC(=O)c3c(O)cc(O[C@@H]4O[C@H](CO[C@@H]5O[C@@H](C)[C@H](O)[C@@H](O)[C@H]5O)[C@@H](O)[C@H](O)[C@H]4O)cc3O2)cc1O [Hesperidin] | 0.981 ± 0.012 |
| O=C(OCC(O)CO)c1ccccc1Nc1ccnc2cc(Cl)ccc12 (stereo unspecified) [Glafenine hydrochloride] | 1.02 ± 0.017 |
| COc1ccc(Cl)cc1C(=O)NCCc1ccc(S(=O)(=O)NC(=O)NC2CCCCC2)cc1 [Glibenclamide] | 0.999 ± 0.047 |
| CN(C/C=C/C#CC(C)(C)C)Cc1cccc2ccccc12 [Terbinafine] | 1.01 ± 0.025 |
| CN(C)CCOC1=Cc2ccccc2Sc2ccc(Cl)cc21 [Zotepine] | 1.08 ± 0.11 |
| CN1CCC(=C2c3ccccc3C=Cc3ccccc32)CC1 [Cyproheptadine hydrochloride] | 1.2 ± 0.081 |
| CCn1cc(C(=O)O)c(=O)c2ccc(C)nc21 [Nalidixic acid sodium salt] | 1.19 ± 0.022 |
| CCCc1nc2c(C)cc(-c3nc4ccccc4n3C)cc2n1Cc1ccc(-c2ccccc2C(=O)O)cc1 [Telmisartan] | 1.16 ± 0.046 |
| O=C1NCCN1CCN1CCC(c2cn(-c3ccc(F)cc3)c3ccc(Cl)cc23)CC1 [Sertindole] | 0.949 ± 0.071 |
| CN(C)CCOC(c1ccccc1)c1ccccc1.Cn1c(=O)c2[nH]c(Cl)nc2n(C)c1=O [Dimenhydrinate] | 1.029 ± 0.0072 |
| O=c1n(CCCN2CCN(c3cccc(Cl)c3)CC2)nc2ccccn12 [Trazodone hydrochloride] | 0.997 ± 0.0034 |
| OCCOCCN1CCN(C(c2ccccc2)c2ccc(Cl)cc2)CC1 (stereo unspecified) [Hydroxyzine dihydrochloride] | 0.964 ± 0.048 |
| COc1ccccc1N1CCN(CCCNc2cc(=O)n(C)c(=O)n2C)CC1 [Urapidil hydrochloride] | 1.02 ± 0.025 |
